{"source": "PubChem BioAssay (NCATS)", "note": "Inconclusive results are not listed. Where a call stands in place of a potency, no number is given. Active and inactive are the calls of the source. Calls come from the whole dose curve; as a rule, active = well fitted cell-killing curve with a large enough effect; inconclusive = small, poorly fitted or top-dose-only effect; inactive = flat fitted curve, though single readings scatter.", "data": [{"assay": "Cell Viability - LYMP2-021 (AID 974);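 note: compound exposure lasts 24 hours at 37 °C; nearly all actives have a fitted effect of over 55% in size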", "conditions": "LYMP2-021 lymphoblastoid cells viability; series mostly up to 92.2 µM", "description": "NIH Chemical Genomics Center [NCGC]\nNIH Molecular Libraries Screening Centers Network [MLSCN]\nNational Institutes of Environmental Health Sciences [NIEHS]\nNational Toxicology Program [NTP]\nWe have developed a 1536-well cell-based assay for quantitative high throughput screening (qHTS) against a number of cell lines to determine in vitro cytotoxicity of small molecules. This particular assay uses a human lymphoblastoid cell line (LYMP2-021) purchased from Coriell Institute for Medical Research.\nNCGC Assay Protocol Summary:\nThe CellTiter-Glo luminescent cell viability assay (Promega) is a homogeneous method to measure the number of viable cells in culture. The end point readout of this assay is based on quantitation of intracellular ATP, an indicator of metabolic activity, using the luciferase reaction. Luciferase catalyzes the oxidation of beetle Luciferin to oxyluciferin and light in the presence of ATP. The luminescent signal is proportional to amount of ATP present.\nUsing the CellTiter-Glo luminescent cell viability assay, the amount of cellular ATP was measured in the lymphoblastoid cell line with complete culture medium following compound treatment for 24 hours. The assay was performed in opaque white Kalypsys 1536-well plates. In the screen, tetraoctylammonium bromide was used as positive control. Library compounds were measured for their ability to cause acute toxicity in the cell line, as reflected by a decrease in intracellular ATP levels, in a concentration-dependent manner. […] AC50 values were determined from concentration-response data modeled with the standard Hill equation.\nqHTS protocol for CellTiter Glo lymphoblastoid cellular assay\n[Step] [Parameter] [Value] [Description]\n1. Reagent; 5 uL; 2500 lymphoblastoid cells/well\n2. Time; 5 hr; 37 C incubation\n4. Controls; 23 nL; Tetraoctylammonium bromide 6.4pM to 92 uM\n5. Time; 24 hr; 37 C incubation\n6. Reagent; 5 uL; CellTiter Glo reagent\n7. Time; 30 min; Room Temperature\n8. Detection; Luminescence; Viewlux plate reader\nKeywords: cell viability, cytotoxicity, lymphoblastoid cell line, luminescence, NTPHTS, NTPHTS_NCGC, NIEHS, DSSTox, MLSMR, MLSCN, NIH Roadmap, qHTS, NCGC", "values": [{"smiles": "COC(=O)c1ccccc1", "Potency": "inactive"}, {"smiles": "C1CCOC1", "Potency": "inactive"}, {"smiles": "Cc1ccc(C)c(O)c1", "Potency": "inactive"}, {"smiles": "CC(=O)OC(C)C", "Potency": "inactive"}, {"smiles": "c1ccc2[nH]cnc2c1", "Potency": "inactive"}, {"smiles": "CC(C)(C)OCC1CO1", "note": "(stereo not given)", "Potency": "inactive"}, {"smiles": "C=Cc1ccccn1", "Potency": "inactive"}, {"smiles": "CCCCCCCCCCCCC1CO1", "note": "(stereo not given)", "Potency": "inactive"}, {"smiles": "CCOCCO", "Potency": "inactive"}, {"smiles": "ClC/C=C/CCl", "Potency": "inactive"}, {"smiles": "Clc1ccccn1", "Potency": "inactive"}, {"smiles": "CC(=O)CCc1ccccc1", "Potency": "inactive"}, {"smiles": "Cc1ccc2ncccc2c1", "Potency": "inactive"}, {"smiles": "COC(=O)CCC(=O)OC", "Potency": "inactive"}, {"smiles": "CC(CCl)OC(C)CCl", "note": "(stereo not given)", "Potency": "inactive"}, {"smiles": "COC(=O)CC#N", "Potency": "inactive"}, {"smiles": "CCCCC(=O)N(C)C", "Potency": "inactive"}, {"smiles": "OC(CCl)CCl", "Potency": "inactive"}, {"smiles": "C[C@@H]1CC2(OC3C[C@@]4(C)C5=CC[C@H]6C(C)(C)C(O[C@@H]7OC[C@@H](O)[C@H](O)[C@H]7O)CC[C@@]67C[C@@]57CC[C@]4(C)C31)OC(O)C1(C)OC21", "note": "(stereo not given in full)", "Potency": "inactive"}, {"smiles": "CCCC(C)CO", "note": "(stereo not given)", "Potency": "inactive"}, {"smiles": "O=[N+]([O-])c1cccc(C(F)(F)F)c1", "Potency": "inactive"}, {"smiles": "CC(=O)Nc1ccc(N)cc1", "Potency": "inactive"}, {"smiles": "Nc1cccc(C(F)(F)F)c1", "Potency": "inactive"}, {"smiles": "O=C1OC(=O)c2c(Br)c(Br)c(Br)c(Br)c21", "Potency": "inactive"}, {"smiles": "Nc1nc(-c2ccccc2)cs1", "Potency": "inactive"}, {"smiles": "O=C(O[C@@H](C(=O)O)[C@@H](OC(=O)c1ccccc1)C(=O)O)c1ccccc1", "Potency": "inactive"}, {"smiles": "C/C=C(/C)C#N", "Potency": "inactive"}, {"smiles": "CC(=O)Nc1cccc(N)c1", "Potency": "inactive"}, {"smiles": "O=Cc1ccc(CO)o1", "Potency": "inactive"}, {"smiles": "Cc1ccc2ccccc2c1[N+](=O)[O-]", "Potency": "inactive"}, {"smiles": "FB(F)F", "Potency": "inactive"}, {"smiles": "CSc1ccc(C=O)cc1", "Potency": "inactive"}, {"smiles": "c1ccc(Oc2ccccc2)cc1", "Potency": "inactive"}, {"smiles": "CC(=O)C1(C)CC2=C(CCCC2(C)C)CC1C", "note": "(stereo not given)", "Potency": "inactive"}, {"smiles": "CC(C)=CCC/C(C)=C/C=O", "Potency": "inactive"}, {"smiles": "Cc1cc(C(=O)O)ccc1[N+](=O)[O-]", "Potency": "inactive"}, {"smiles": "Cc1ccc2c(c1[N+](=O)[O-])C(=O)c1ccccc1C2=O", "Potency": "inactive"}, {"smiles": "Clc1cc(Cl)cc(Cl)c1", "Potency": "inactive"}, {"smiles": "C=CCCC", "Potency": "inactive"}, {"smiles": "CCNc1ccccc1", "Potency": "inactive"}]}]}
